From PubChem BioAssay
Unmarked numbers belong to inactive results. The rule behind the calls is not given here.

The compounds below were run against Botulinum neurotoxin type A (Clostridium botulinum) (UniProt P0DPI0) (assay: BoNT/A light chain protease inhibitors, biochemical, multiplex microsphere flow cytometry, validation set (AID 588460)). Settings: at 10 µM, hits give high values.
Chain of Botulinum neurotoxin type A (Clostridium botulinum) (P0DPI0 whole entry, looked up): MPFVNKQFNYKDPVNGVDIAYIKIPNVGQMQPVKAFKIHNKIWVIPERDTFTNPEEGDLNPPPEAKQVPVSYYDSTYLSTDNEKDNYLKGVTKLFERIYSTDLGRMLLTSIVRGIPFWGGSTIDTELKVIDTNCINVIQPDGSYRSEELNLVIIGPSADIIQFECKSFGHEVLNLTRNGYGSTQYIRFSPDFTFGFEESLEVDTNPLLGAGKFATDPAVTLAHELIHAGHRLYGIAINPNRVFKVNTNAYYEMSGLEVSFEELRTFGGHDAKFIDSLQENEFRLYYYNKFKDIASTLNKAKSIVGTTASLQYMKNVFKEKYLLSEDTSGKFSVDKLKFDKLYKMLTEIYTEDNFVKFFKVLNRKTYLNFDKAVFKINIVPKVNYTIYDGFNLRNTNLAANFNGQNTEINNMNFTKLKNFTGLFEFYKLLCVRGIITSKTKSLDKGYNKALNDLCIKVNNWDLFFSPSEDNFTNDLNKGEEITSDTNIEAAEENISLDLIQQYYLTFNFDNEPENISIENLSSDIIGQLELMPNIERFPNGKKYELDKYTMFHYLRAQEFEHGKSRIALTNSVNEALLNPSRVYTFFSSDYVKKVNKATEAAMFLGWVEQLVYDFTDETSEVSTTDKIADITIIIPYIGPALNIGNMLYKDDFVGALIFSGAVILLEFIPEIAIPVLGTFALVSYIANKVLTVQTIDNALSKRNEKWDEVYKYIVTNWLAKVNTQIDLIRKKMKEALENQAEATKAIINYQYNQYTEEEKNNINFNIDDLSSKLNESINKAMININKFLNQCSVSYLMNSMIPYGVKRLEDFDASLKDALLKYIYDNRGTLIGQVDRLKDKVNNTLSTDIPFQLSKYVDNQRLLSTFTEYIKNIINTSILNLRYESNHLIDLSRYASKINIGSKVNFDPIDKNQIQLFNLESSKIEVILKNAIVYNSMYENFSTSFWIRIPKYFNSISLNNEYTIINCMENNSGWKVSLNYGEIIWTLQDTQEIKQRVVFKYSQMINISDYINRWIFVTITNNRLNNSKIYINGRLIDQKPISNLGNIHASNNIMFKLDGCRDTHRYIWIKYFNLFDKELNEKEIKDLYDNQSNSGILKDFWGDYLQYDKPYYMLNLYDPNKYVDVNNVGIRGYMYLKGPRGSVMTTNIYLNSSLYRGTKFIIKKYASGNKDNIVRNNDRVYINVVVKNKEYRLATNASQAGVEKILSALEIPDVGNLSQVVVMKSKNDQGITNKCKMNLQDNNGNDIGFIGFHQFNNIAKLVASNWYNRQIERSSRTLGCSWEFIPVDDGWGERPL
For COc1ccc(NS(=O)(=O)c2ccc(N)cc2)nn1, the inhibition was 2%.
In the case of CC(=O)CSc1ncnc2c1cnn2-c1ccccc1, the inhibition is reported as 0.8%.
In the case of COc1ccc(C2C(C(=O)c3ccco3)=C(O)C(=O)N2CC2CCCO2)cc1 (stereo not drawn), the inhibition is reported as 0.2%.
In the case of Cc1ccc2c(c1)c1c3n2CCCN(Cc2ccccc2)C3CCC1 (stereo not drawn), the inhibition is reported as -0.1%.
Work on c1ccc(Nc2cccc3c(Nc4ccccc4)cccc23)cc1 yielded an inhibition of -3%.
In the case of O=C(O)[C@H](Cc1ccccc1)NC(=O)N1CCC(Cc2ccccc2)CC1, the inhibition is reported as 0.9%.
C[C@]12CC[C@H]3C(=CCc4cc(O)ccc43)[C@@H]1CCC2=O showed an inhibition of -0.6%.
Work on CCn1c(O)c(/C=C2\C=Nc3ccccc32)sc1=O yielded an inhibition of 0.3%.
Compound Cc1ccc2nc3c(cc(C(=O)NCC4CCCO4)c(=N)n3CCCOC(C)C)c(=O)n2c1 (stereo not drawn) has an inhibition of -0.1%.
O=C1c2ccccc2C(=O)N1/N=C/c1ccc(Oc2ccc([N+](=O)[O-])cn2)cc1 showed an inhibition of 0.8%.
For C[C@]12CC[C@@H]3c4ccc(O)cc4CC[C@H]3[C@@H]1C[C@@H](O)[C@@H]2O[C@@H]1O[C@H](C(=O)O)[C@@H](O)[C@H](O)[C@H]1O, the inhibition was 0.2%.
In the case of CC12CCC(C(=O)NNc3ccccc3)(C(=O)C1=O)C2(C)C (stereo not drawn), the inhibition is reported as 0.4%.
NC(=O)OCC(COC(N)=O)c1ccccc1 gave an inhibition of -1.7%.
Compound COc1ccc(/C=C/C(=O)c2cc3cccc(OC)c3oc2=O)cc1 has an inhibition of 2.8%.
COc1ccc(CNC(=O)C2CCN(C(=O)[C@@H](CC(C)C)NC(=O)OC(C)(C)C)CC2)cc1 showed an inhibition of -0.8%.
Work on Cc1ccccc1OCCSc1nc2ncnc(N)c2[nH]1 yielded an inhibition of -1%.
In the case of O=c1ccc2ccccc2o1, the inhibition is reported as -1.4%.
With O=C(O)CCCCCCNC(=O)c1cncc(O)c1 the inhibition was 0.2%.
In the case of Nc1ccc2cn[nH]c2c1, the inhibition is reported as -2.9%.
Work on COc1ccc(CNCCC(c2ccc(F)cc2)c2ccc(OC(C)C)cc2)cc1OC (stereo not drawn) yielded an inhibition of -2%.
COc1ccc(NC(=O)CC(c2ccccc2)c2ccco2)cc1 (stereo not drawn) showed an inhibition of 0.9%.
Compound COCc1cc(=O)[nH]c(/N=C(\N)Nc2ccc(Oc3ccccc3)cc2)n1 has an inhibition of 0.1%.
For CC(C)C(=O)Nc1ccc2c3c(cccc13)CC2, the inhibition was 0.5%.
For CC1(C#CC[N+]2(C)CCCCC2)CCC2C(O1)c1ccccc1OC2(C)C (stereo not drawn), the inhibition was -0.8%.
O=c1cc(-c2ccc3c(c2)OCCO3)oc2ccc(Cl)cc12 gave an inhibition of -0.6%.
In the case of CC(=O)N1CC23C=CC(CC2CC12CCCCCC2)O3 (stereo not drawn), the inhibition is reported as -1.4%.
With CCc1cc(/C(Cc2ccccn2)=N\O)c(O)cc1O the inhibition was -2.8%.
CC(=O)C1=C(NC(=O)c2ccc(C(F)(F)F)cc2)C[C@@H]2[C@H]1C2(C)C showed an inhibition of 1.5%.
Work on CCOC(=O)c1oc2cc(OCC(N)=O)ccc2c(=O)c1-c1ccc(OC)c(OC)c1 yielded an inhibition of 1.1%.
In the case of Cc1ccccc1NC(=O)C1(C)Cc2ccccc2C(=O)O1 (stereo not drawn), the inhibition is reported as 0.5%.
CC(=O)Oc1ccc(C(c2ccc(OC(C)=O)cc2)c2ccccn2)cc1 was tested, and the inhibition was -0.3%.
For NC(=O)c1ccccc1O, the inhibition was -1.1%.
For N/C(=N\OC(=O)CCCOc1ccc(Cl)cc1Cl)c1ccncc1, the inhibition was 0.1%.
For Oc1ccccc1OCCOc1ccccc1OCCOc1ccccc1O, the inhibition was 0.7%.
Compound COc1ccc(-c2cc(=O)oc3c(C)c(O)c(CN(C)C)cc23)cc1 has an inhibition of 0.6%.
CC1CCc2cc(F)cc3c(=O)c(C(=O)O)cn1c23 (stereo not drawn) gave an inhibition of 1.8%.
With O=C1CCCCCN1Cc1ccccc1 the inhibition was -1.9%.
Compound Nc1ccc(S(=O)(=O)c2ccc(N)cc2)cc1 has an inhibition of -2.5%.
Compound O=[N+]([O-])c1ccc(O)c2ncccc12 has an inhibition of -3.7%.

What follows are compounds tested against Lethal factor (Bacillus anthracis) (UniProt P15917) (assay: Bacillus anthracis lethal factor inhibition, microsphere flow cytometry protease assay, validation at 10 µM (AID 588461)). Settings: multiplex microsphere protease cleavage assay, hits give high values.
Chain of Lethal factor (Bacillus anthracis) (P15917 whole entry, looked up): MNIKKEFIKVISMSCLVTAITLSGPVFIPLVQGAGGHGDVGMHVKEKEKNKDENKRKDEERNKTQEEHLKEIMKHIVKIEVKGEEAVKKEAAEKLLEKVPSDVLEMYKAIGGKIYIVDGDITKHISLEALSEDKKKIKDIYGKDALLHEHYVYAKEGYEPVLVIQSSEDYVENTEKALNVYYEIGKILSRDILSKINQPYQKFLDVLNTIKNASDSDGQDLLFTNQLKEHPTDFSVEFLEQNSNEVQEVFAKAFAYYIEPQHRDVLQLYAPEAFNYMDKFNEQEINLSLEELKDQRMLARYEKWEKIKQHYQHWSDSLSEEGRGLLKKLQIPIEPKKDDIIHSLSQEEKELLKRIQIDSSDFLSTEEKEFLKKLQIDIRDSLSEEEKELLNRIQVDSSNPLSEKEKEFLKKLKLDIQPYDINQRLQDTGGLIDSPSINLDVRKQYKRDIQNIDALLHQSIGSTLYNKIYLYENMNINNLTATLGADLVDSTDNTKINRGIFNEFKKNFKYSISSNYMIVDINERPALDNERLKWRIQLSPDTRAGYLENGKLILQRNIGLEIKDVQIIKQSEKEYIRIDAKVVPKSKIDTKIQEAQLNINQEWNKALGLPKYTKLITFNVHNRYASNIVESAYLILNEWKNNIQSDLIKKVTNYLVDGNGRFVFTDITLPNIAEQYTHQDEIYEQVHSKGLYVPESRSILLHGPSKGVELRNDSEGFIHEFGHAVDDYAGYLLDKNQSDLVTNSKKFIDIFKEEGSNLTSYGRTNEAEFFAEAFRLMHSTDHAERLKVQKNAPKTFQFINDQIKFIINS
COc1ccc(NS(=O)(=O)c2ccc(N)cc2)nn1 showed an inhibition of -0.1%.
For CC(=O)CSc1ncnc2c1cnn2-c1ccccc1, the inhibition was -1.6%.
COc1ccc(C2C(C(=O)c3ccco3)=C(O)C(=O)N2CC2CCCO2)cc1 (stereo not drawn) showed an inhibition of -4.2%.
In the case of Cc1ccc2c(c1)c1c3n2CCCN(Cc2ccccc2)C3CCC1 (stereo not drawn), the inhibition is reported as -3%.
c1ccc(Nc2cccc3c(Nc4ccccc4)cccc23)cc1 gave an inhibition of -25.4%.
O=C(O)[C@H](Cc1ccccc1)NC(=O)N1CCC(Cc2ccccc2)CC1 gave an inhibition of -2.3%.
Work on C[C@]12CC[C@H]3C(=CCc4cc(O)ccc43)[C@@H]1CCC2=O yielded an inhibition of 2.9%.
Work on CCn1c(O)c(/C=C2\C=Nc3ccccc32)sc1=O yielded an inhibition of -0.8%.
For Cc1ccc2nc3c(cc(C(=O)NCC4CCCO4)c(=N)n3CCCOC(C)C)c(=O)n2c1 (stereo not drawn), the inhibition was -4%.
O=C1c2ccccc2C(=O)N1/N=C/c1ccc(Oc2ccc([N+](=O)[O-])cn2)cc1 showed an inhibition of -1.7%.
Compound C[C@]12CC[C@@H]3c4ccc(O)cc4CC[C@H]3[C@@H]1C[C@@H](O)[C@@H]2O[C@@H]1O[C@H](C(=O)O)[C@@H](O)[C@H](O)[C@H]1O has an inhibition of -6.5%.
CC12CCC(C(=O)NNc3ccccc3)(C(=O)C1=O)C2(C)C (stereo not drawn) gave an inhibition of -3.4%.
With NC(=O)OCC(COC(N)=O)c1ccccc1 the inhibition was -2.1%.
With COc1ccc(/C=C/C(=O)c2cc3cccc(OC)c3oc2=O)cc1 the inhibition was 8.8%.
COc1ccc(CNC(=O)C2CCN(C(=O)[C@@H](CC(C)C)NC(=O)OC(C)(C)C)CC2)cc1 was tested, and the inhibition was -3.7%.
Work on Cc1ccccc1OCCSc1nc2ncnc(N)c2[nH]1 yielded an inhibition of 0.1%.
With O=c1ccc2ccccc2o1 the inhibition was -1.4%.
With O=C(O)CCCCCCNC(=O)c1cncc(O)c1 the inhibition was 7.5%.
Nc1ccc2cn[nH]c2c1 showed an inhibition of -16.3%.
In the case of COc1ccc(CNCCC(c2ccc(F)cc2)c2ccc(OC(C)C)cc2)cc1OC (stereo not drawn), the inhibition is reported as 8.2%.
COc1ccc(NC(=O)CC(c2ccccc2)c2ccco2)cc1 (stereo not drawn) was tested, and the inhibition was 9.1%.
With COCc1cc(=O)[nH]c(/N=C(\N)Nc2ccc(Oc3ccccc3)cc2)n1 the inhibition was 5.6%.
CC(C)C(=O)Nc1ccc2c3c(cccc13)CC2 showed an inhibition of -3%.
CC1(C#CC[N+]2(C)CCCCC2)CCC2C(O1)c1ccccc1OC2(C)C (stereo not drawn) was tested, and the inhibition was -2.1%.
In the case of O=c1cc(-c2ccc3c(c2)OCCO3)oc2ccc(Cl)cc12, the inhibition is reported as 0.9%.
Compound CC(=O)N1CC23C=CC(CC2CC12CCCCCC2)O3 (stereo not drawn) has an inhibition of 1.3%.
Compound CCc1cc(/C(Cc2ccccn2)=N\O)c(O)cc1O has an inhibition of -5.1%.
CC(=O)C1=C(NC(=O)c2ccc(C(F)(F)F)cc2)C[C@@H]2[C@H]1C2(C)C was tested, and the inhibition was -1%.
CCOC(=O)c1oc2cc(OCC(N)=O)ccc2c(=O)c1-c1ccc(OC)c(OC)c1 gave an inhibition of 1.9%.
For Cc1ccccc1NC(=O)C1(C)Cc2ccccc2C(=O)O1 (stereo not drawn), the inhibition was -0.2%.
CC(=O)Oc1ccc(C(c2ccc(OC(C)=O)cc2)c2ccccn2)cc1 showed an inhibition of -2.2%.
NC(=O)c1ccccc1O was tested, and the inhibition was 2.5%.
N/C(=N\OC(=O)CCCOc1ccc(Cl)cc1Cl)c1ccncc1 was tested, and the inhibition was 1%.
Oc1ccccc1OCCOc1ccccc1OCCOc1ccccc1O was tested, and the inhibition was -0.4%.
Work on COc1ccc(-c2cc(=O)oc3c(C)c(O)c(CN(C)C)cc23)cc1 yielded an inhibition of -2.1%.
Compound CC1CCc2cc(F)cc3c(=O)c(C(=O)O)cn1c23 (stereo not drawn) has an inhibition of 3.5%.
O=C1CCCCCN1Cc1ccccc1 showed an inhibition of -2.7%.
For Nc1ccc(S(=O)(=O)c2ccc(N)cc2)cc1, the inhibition was 4.9%.
O=[N+]([O-])c1ccc(O)c2ncccc12 gave an inhibition of -2.8%.
